Assay [1] can be described thus: A CellTox Green Cytotoxicity Assay to monitor cytotoxicity in HEK293 cells - 32 hour (AID 1224881). Note: nearly all actives have a fitted effect of over 40% in size. Note: potency is the fitted concentration of half-maximal effect. A digest of the protocol: (§1)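 Dead-cell fluorescence measured kinetically: asymmetric cyanine dye, HEK293, 600 cells/well, 5 h settle, 23 nL cpd/DMSO, 37 C, reads 0–40 h every 8 h.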
Assay [2] is described as follows: A CellTox Green Cytotoxicity Assay to monitor cytotoxicity in HepG2 cells - 0 hour (AID 1224882). Note: nearly all actives have a fitted effect of over 35% in size. A digest of the protocol: (§2)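 First, HepG2 cells (600/well) mixed with reagent were plated; second, after 5 h at 37 C they received compounds via pintool; third, fluorescence was measured at 0 h through 40 h at 8 h intervals.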
The nature of assay [3]: A CellTox Green Cytotoxicity Assay to monitor cytotoxicity in HepG2 cells - 32 hour (AID 1224883). Note: nearly all actives have a fitted effect of over 50% in size. Note: potency is the fitted concentration of half-maximal effect. The gist of the method: as §2
Assay [4] in a line: qHTS RealTime-Glo MT Cell Viability Assay in HepG2 cells - 16 hour (AID 1224885). Note: nearly all actives have a fitted effect of over 50% in size. The gist of the method:
(§3)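 Viability was tracked continuously by NanoLuc luminescence from prosubstrate reduced by living HepG2 cells, at successive time points over 40 h of compound exposure. Cells with reagent were preincubated 5 h at 37 °C before compound addition.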
In general terms: Quantitative high-throughput screening tests each substance at several concentrations.

The nature of assay [5]: qHTS RealTime-Glo MT Cell Viability Assay in HEK293 cells - 24 hour (AID 1224886). Note: nearly all actives have a fitted effect of over 50% in size. Note: potency is the fitted concentration of half-maximal effect. A digest of the protocol:
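Viability tracked continuously by luminescence as live cells reduce a prosubstrate for NanoLuc; HEK293 cells preincubated 5 h, compound-treated at 37 C, and read at 0, 8, 16, 24, 32 and 40 h.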

Assay [6] in a line: qHTS RealTime-Glo MT Cell Viability Assay in HEK293 cells - 8 hour (AID 1224887). Note: nearly all actives have a fitted effect of over 50% in size. Note: potency is the fitted concentration of half-maximal effect. A digest of the protocol:
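600 HEK293 cells per well, dispensed already mixed with RealTime-Glo MT reagents. Compound dosing came 5 h later. The same wells were read for luminescence at 0, 8, 16, 24, 32 and 40 h of exposure at 37 C.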

A short description of assay [7]: qHTS RealTime-Glo MT Cell Viability Assay in HepG2 cells - 0 hour (AID 1224889). Note: nearly all actives have a fitted effect of over 50% in size. A digest of the protocol: as §3
The nature of assay [8]: A CellTox Green Cytotoxicity Assay to monitor cytotoxicity in HepG2 cells - 8 hour (AID 1224890). Note: nearly all actives have a fitted effect of over 45% in size. The gist of the method:
as §2

A short description of assay [9]: qHTS assay to identify small molecule antagonists of the estrogen receptor alpha (ER-alpha) signaling pathway using the BG1 cell line in the presence of 0.1 nM 17-beta-estradiol - cell viability counter screen (AID 1259241). Note: nearly all actives have a fitted effect of over 40% in size. The gist of the method:
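VM7Luc4E2, 4,000 cells/well, phenol red-free medium + 10% charcoal-stripped FBS; 24 hr plating; cpd + 0.1 nM E2 final, 22 hr 37C/5% CO2; CellTiter-Fluor 30 min, fluorescence.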

The nature of assay [10]: qHTS assay to identify small molecule antagonists of the androgen receptor (AR) signaling pathway using the MDA cell line in the presence of 0.5 nM R1881 - cell viability counter screen (AID 1259242). Note: nearly all actives have a fitted effect of over 45% in size. The gist of the method:
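qHTS format. MDA-kb2 (MMTV-luc, AR/GR responsive) + cpd + 0.5 nM R1881 final, 16 hr 37C/0% CO2 → CellTiter-Fluor 30 min → fluorescence intensity.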

The target in assay [11] is Estrogen receptor (Homo sapiens) (UniProt P03372). Description: qHTS assay to identify small molecule antagonists of the estrogen receptor alpha (ER-alpha) signaling pathway using the BG1 cell line in the presence of 0.1 nM 17-beta-estradiol (AID 1259244). Note: nearly all actives have a fitted effect of over 50% in size. A digest of the protocol: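 Reporter is a stably transfected luciferase under four estrogen responsive elements in VM7Luc4E2 cells expressing native full-length ER-alpha; inhibition of 0.1 nM (final) 17beta-estradiol-driven signal over 22 h is read by luminescence.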
Sequence of Estrogen receptor (Homo sapiens) (P03372 whole entry, looked up): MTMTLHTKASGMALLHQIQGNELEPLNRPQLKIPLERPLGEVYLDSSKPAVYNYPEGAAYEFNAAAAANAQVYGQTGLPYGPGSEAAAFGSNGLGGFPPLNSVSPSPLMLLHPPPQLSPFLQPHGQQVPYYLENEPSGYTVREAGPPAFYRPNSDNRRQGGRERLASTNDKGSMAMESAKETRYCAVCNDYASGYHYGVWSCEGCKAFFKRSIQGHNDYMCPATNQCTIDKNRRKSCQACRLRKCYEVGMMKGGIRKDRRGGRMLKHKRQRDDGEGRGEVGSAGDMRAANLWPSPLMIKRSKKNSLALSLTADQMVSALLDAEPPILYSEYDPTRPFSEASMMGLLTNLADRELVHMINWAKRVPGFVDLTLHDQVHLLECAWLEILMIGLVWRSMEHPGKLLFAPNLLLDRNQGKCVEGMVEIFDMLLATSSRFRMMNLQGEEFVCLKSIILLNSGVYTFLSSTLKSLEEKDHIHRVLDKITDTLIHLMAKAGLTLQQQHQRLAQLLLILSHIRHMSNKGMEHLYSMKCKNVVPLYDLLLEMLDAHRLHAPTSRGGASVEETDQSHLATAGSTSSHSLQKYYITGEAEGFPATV

Assay [12] is described as follows: qHTS assay to identify small molecule HDAC inhibitors (AID 1259364). Note: potency is the fitted concentration of half-maximal effect.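 Note: wild-type HCT-116 cells with endogenous class I/II HDAC activity; nearly all actives have a fitted effect of over 45% in size.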 The gist of the method: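 Quantitative high-throughput format: overnight-seeded HCT-116 cells got compounds for 2 hr at 37C; HDAC-Glo I/II reagent added, 30 min RT, luminescence measured.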
The nature of assay [13]: qHTS assay to identify small molecule HDAC inhibitors - cell viability counter screen (AID 1259365). A digest of the protocol: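 Luminescence from CellTiter-Glo, developed 30min at room temperature, reports viability of wild-type HCT-116 cells treated 2hr with compounds at 37 C and 5% CO2 after overnight plating.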
Assay [14] is described as follows: qHTS assay to identify small molecule agonists of the sonic hedgehog signaling (Shh) pathway - cell viability counter screen (AID 1259366). Note: nearly all actives have a fitted effect of over 50% in size. The gist of the method:
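Cytotoxicity counter screen run in the same wells as the Shh reporter assay. NIH/3T3 cells carrying a Gli1 response element–driven luciferase were treated with DMSO-dissolved compounds for 24hr, and live-cell protease activity was measured with CellTiter-Fluor.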

The nature of assay [15]: qHTS assay to identify small molecule antagonists of the sonic hedgehog signaling (Shh) pathway - cell viability counter screen (AID 1259367). Note: nearly all actives have a fitted effect of over 55% in size. A digest of the protocol:
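Fluorescence read-out (CellTiter-Fluor, 1 hr at 37C) taken after 23 hr compound treatment of 3T3 Gli1-Luc cells stimulated with conditioned medium. Cells were seeded at 2,000 per well and pre-incubated 4 hr.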

Assay [16] can be described thus: qHTS assay to identify small molecule agonists of the sonic hedgehog signaling (Shh) pathway (AID 1259368; calls by dose curve;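 note: NIH/3T3-derived 3T3Gli1-Luc cells carrying a stable Gli1-driven firefly luciferase reporter; series mostly up to about 92 µM; nearly all actives have a fitted effect of over 15% in size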). The gist of the method: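 Quantitative high-throughput format using a Gli1-driven firefly luciferase reporter line derived from NIH/3T3 cells. After a 24 hr compound treatment at 37 C and 5% CO2, luminescence reported Gli1 response element activity.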
A short description of assay [17]: A CellTox Green Cytotoxicity Assay to monitor cytotoxicity in HEK293 cells - 8 hour (AID 1224884). Note: nearly all actives have a fitted effect of over 35% in size. A digest of the protocol:
as §1

Assay [18] can be described thus: A CellTox Green Cytotoxicity Assay to monitor cytotoxicity in HEK293 cells - 16 hour (AID 1224888). Note: nearly all actives have a fitted effect of over 35% in size. The gist of the method:
as §1

Assay [19] is described as follows: qHTS assay to identify small molecule phospholipidosis (PLD) inducers (AID 1259344; active = well fitted curve in the direction sought with a large enough effect; an effect the other way counts as inactive or inconclusive). The gist of the method:
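Read-out is LipidTOX Red fluorescence (ex 595/em 615) imaged in HepG2 cells after 24 h compound exposure at 37 C, with Hoechst nuclear counterstain (ex 352/em 461) allowing per-cell normalisation.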

Each structure is given as a SMILES string. Values without a mark were called inactive. Inconclusive results are not listed. Calls of active or inactive are those of the source. Unless noted, calls come from the whole dose curve; as a rule, active = well fitted curve in the direction sought with a large enough effect in the repeat runs; inconclusive = weak or mixed curves; inactive = no such curve, though single readings can be large; an effect the other way counts as inactive or inconclusive.
% is set by controls: 0 for no effect and ±100 for the full control effect.

For `Cc1occc1S`, the Potency entry in assay [1], in [2], in [3], in assay [4], in assay [5] and in assay [6] was “inactive” each time. The Potency entry in assay [7], in assay [8], in assay [9], in [10], in assay [11] and in assay [12] was “inactive” throughout. In addition, the Potency result in assay [14] and in assay [15] was “inactive” each time. For the same compound, the outcome in assay [13] and in assay [16] was inactive.
Take `CN(C)CC[C@@H](c1ccc(Br)cc1)c1ccccn1`: the Potency result in [1], in assay [2], in assay [3], in assay [17], in assay [6] and in [18] was “inactive” each time. The Potency result in assay [7], in assay [8], in assay [9], in [10], in assay [11] and in assay [19] was “inactive” each time. Moreover, the Potency entry in assay [12], in [14] and in assay [15] was “inactive” throughout. The outcome in assay [13] and in assay [16] was inactive.
Turning to `CC(=O)O[C@H]1C[C@@H]2CC[C@@H]3[C@H](CC[C@@]4(C)[C@H]3C[C@H]([N+]3(C)CCCCC3)[C@@H]4OC(C)=O)[C@@]2(C)C[C@@H]1N1CCCCC1`, the Potency entry in assay [1], in assay [2], in [3], in assay [17], in assay [5] and in assay [6] was “inactive” throughout. Moreover, the Potency result in assay [7], in assay [8], in assay [9], in assay [10], in assay [11] and in assay [19] was “inactive” each time. Moreover, the Potency entry in assay [12], in assay [14] and in assay [15] was “inactive” in each case. The result in assay [13] and in assay [16] was inactive.
As for `N#Cc1cc2ccccc2c2ccccc12`, the Potency result in assay [1], in assay [2], in assay [17], in assay [4], in assay [5] and in [6] was “inactive” each time. The Potency entry in assay [18], in [7], in assay [8], in assay [9], in [10] and in assay [11] was “inactive” throughout. Besides, the Potency entry in [12] and in [14] was “inactive” throughout. The compound was classed as inactive in [13] and in assay [16].
Take `NC1CCN(c2nc3c(cc2F)c(=O)c(C(=O)O)cn3-c2ccc(F)cc2F)C1` (stereo not drawn): the Potency result in [1], in assay [2], in assay [3], in assay [4], in assay [5] and in assay [18] was “inactive” throughout. The Potency result in assay [7], in [8], in [9], in assay [10], in [11] and in [19] was “inactive” throughout. Moreover, the Potency result in assay [12], in [14] and in assay [15] was “inactive” throughout. The outcome in assay [16] was inactive.
Take `CC(C)(C)c1cc(CCC(=O)OCC(COC(=O)CCc2cc(C(C)(C)C)c(O)c(C(C)(C)C)c2)(COC(=O)CCc2cc(C(C)(C)C)c(O)c(C(C)(C)C)c2)COC(=O)CCc2cc(C(C)(C)C)c(O)c(C(C)(C)C)c2)cc(C(C)(C)C)c1O`: the Potency result in assay [1], in [2], in assay [3], in [4], in assay [5] and in assay [6] was “inactive” in each case. For the same compound, the Potency result in assay [18], in assay [7], in assay [9], in [10], in assay [11] and in assay [14] was “inactive” in each case. Besides, the Potency entry in assay [15] is “inactive”. Further, the compound was called inactive in assay [13] and in [16].
In the case of `CC(CN)CCCN` (stereo not drawn), the Potency result in [1], in assay [2], in assay [3], in assay [17], in assay [5] and in assay [18] was “inactive” in each case. The Potency result in assay [7], in assay [8], in assay [9], in [10], in [11] and in [12] was “inactive” each time. In assay [14], the Potency result is “inactive”. Besides, the compound was classed as inactive in [13] and in [16].
On to `CCCCCCCCCCCCCCC1CO1` (stereo not drawn), for which the Potency result in [1], in assay [2], in assay [17], in assay [4], in [5] and in assay [6] was “inactive” in each case. Besides, the Potency entry in assay [18], in [7], in assay [8], in assay [9], in assay [10] and in assay [11] was “inactive” throughout. For the same compound, the Potency entry in [12], in assay [14] and in assay [15] was “inactive” throughout. Moreover, the compound was called inactive in assay [13] and in assay [16].
As for `CC(=O)O[C@@H]1C(=O)O[C@@H]2[C@H]1OC(=O)[C@@H]2OC(C)=O`, the Potency entry in assay [1], in [2], in [17], in [4], in assay [5] and in assay [6] was “inactive” throughout. For the same compound, the Potency entry in assay [18], in assay [7], in assay [8], in [9], in assay [10] and in assay [11] was “inactive” throughout. The Potency entry in assay [12], in assay [14] and in assay [15] was “inactive” in each case. Besides, the PLD induction in [19] was 0.969% [at 7.66 µM]. Further, the outcome in assay [13] and in [16] was inactive.
In the case of `CC[C@]12CCCN3CCc4c(n(c5ccccc45)C(=O)C1)[C@@H]32`, the Potency entry in assay [1], in assay [2], in assay [17], in assay [18], in assay [7] and in [8] was “inactive” throughout. Moreover, the Potency result in assay [9], in assay [10], in assay [19] and in [12] was “inactive” each time. Also, the Potency in [3] is 6.74 µM (active); in assay [5], 4.77 µM (active). The compound was classed as inactive in assay [13] and in assay [16].
For the compound `CC[C@H](C)[C@@H](C(=O)O)n1sc2ccccc2c1=O`, the Potency entry in assay [1], in [2], in [3], in assay [5], in [6] and in assay [18] was “inactive” throughout. For the same compound, the Potency result in [7], in [8], in assay [9], in [10], in assay [11] and in assay [14] was “inactive” in each case. Also, the Potency result in [15] is “inactive”. The compound was called inactive in assay [13] and in assay [16].
Turning to `CCCCCOC(=O)c1ccc(O)cc1`, the Potency in assay [1] is 49.6 µM (active); in [5], 44.2 µM (active); in assay [6], 44.2 µM (active); in [12], 24.6 µM (active). Also, the Potency result in assay [2], in [17], in assay [4], in [7], in assay [8] and in assay [9] was “inactive” throughout. The Potency result in [10], in [11] and in assay [14] was “inactive” each time. Besides, the compound was classed as inactive in assay [13] and in [16].
On to `Cc1cc(CC(=O)O)c(C)n1-c1ccc(Cl)cc1`, for which the Potency result in [1], in assay [3], in assay [17], in assay [4], in assay [5] and in [6] was “inactive” each time. In addition, the Potency entry in assay [7], in assay [8], in assay [9], in [10], in assay [19] and in [12] was “inactive” in each case. Besides, the Potency result in [14] and in assay [15] was “inactive” throughout. In addition, the compound was classed as inactive in [13] and in [16].
For the compound `O=CNc1ccccc1`, the Potency result in assay [1], in [3], in assay [17], in assay [4], in assay [5] and in assay [6] was “inactive” in each case. Besides, the Potency entry in assay [18], in assay [7], in [8], in [9], in assay [10] and in assay [12] was “inactive” in each case. Further, the Potency result in assay [14] and in assay [15] was “inactive” each time. Also, the result in assay [13] and in assay [16] was inactive.

For the origin of these results see PubChem BioAssay (Tox21).
